# High-throughput results (PubChem BioAssay)
# Cruzain inh Det: inhibitors of Trypanosoma cruzi cruzain with detergent. P25779. hit rate 0.43% among 200,000. Potency, µM, usual class: inhibitors. purified cruzain, Z-FR-AMC fluorescence, 0.01% Triton; note: nearly all actives have a fitted effect of over 40% in size
# Target sequence (P25779 123-467 limits assumed): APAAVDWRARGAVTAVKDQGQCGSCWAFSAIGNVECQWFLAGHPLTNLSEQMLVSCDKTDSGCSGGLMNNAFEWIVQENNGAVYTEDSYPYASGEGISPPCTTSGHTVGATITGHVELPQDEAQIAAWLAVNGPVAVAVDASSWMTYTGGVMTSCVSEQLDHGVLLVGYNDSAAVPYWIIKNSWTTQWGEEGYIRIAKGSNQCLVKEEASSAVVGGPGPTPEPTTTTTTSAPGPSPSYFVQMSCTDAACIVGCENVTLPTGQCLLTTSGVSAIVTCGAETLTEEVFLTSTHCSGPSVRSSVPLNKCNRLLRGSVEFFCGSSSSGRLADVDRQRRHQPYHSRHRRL
#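 Cruzain (1.5 nM) preincubated 15 min at RT with compound in 100 mM sodium acetate pH 5.5, 5 mM DTT, 0.01% Triton X-100. Reaction started with 2 uM Z-FR-AMC; AMC fluorescence (ex 360/em 450 nm) change over 60 s gave rate.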
# Cruzain noTriton: inhibitors of Trypanosoma cruzi cruzain without detergent; hit rate 2.3% among 200,000; Potency, µM, hits mostly inhibitors; purified cruzain, Z-FR-AMC fluorescence, no detergent; P25779; note: nearly all actives have a fitted effect of over 40% in size
#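 Detergent-free condition (0.00005% Triton X-100) in acetate buffer pH 5.5 with DTT. 1.5 nM enzyme and compound were pre-mixed 15 min, then 2 uM Z-FR-AMC substrate added; reaction progress from fluorescence change between first and third reads (60 s).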
# A number is an active result; i = inactive; ? = inconclusive; ! = a repeat was not active. Sampled rows, rich in hits. Any-hit rate of the full collection: about 2.5%. Calls come from the whole dose curve; as a rule, active = well fitted curve in the direction sought with a large enough effect; inconclusive = small, poorly fitted or top-dose-only effect, or another doubt; inactive = no such curve, though single readings can be large; an effect the other way counts as inactive or inconclusive.
SMILES,Cruzain inh Det,Cruzain noTriton
CO/N=C1\CN(c2nc3c(cc2F)c(=O)c(C(=O)O)cn3C2CC2)CC1CN (configuration not stated),i,?
COc1cccc(Nc2nc(-c3cccc(N4C(=O)c5ccccc5C4=O)c3)cs2)c1,i,7.94µM
COc1cccc(Cn2c(NCc3ccc(C)cc3)nc3c2c(=O)n(C)c(=O)n3C)c1,i,i
O=C(COC(=O)c1ccc(Cl)c(S(=O)(=O)N2CCc3ccccc3C2)c1)Nc1ncc(Cl)cc1Cl,i,20µM
Cc1ccc(N(CC(C)C)S(=O)(=O)c2nnc(NC(=O)c3cccs3)s2)cc1,i,i
COc1ccc(/C=C(\C#N)C(=O)Nc2cc(S(=O)(=O)N3CCCCC3)ccc2N2CCCCC2)cc1,i,3.98µM
COc1ccccc1CNc1nc(-c2ccoc2)nc2ccccc12,i,25µM
CCC(=O)N1CCc2cc(Br)cc(S(=O)(=O)CCC(=O)NCCc3cccc(C)c3)c21,i,i
Cc1ccc2oc(=O)c3cc(C(=O)N4CCN(c5ccccc5F)CC4)sc3c2c1,i,i
CCOc1ccccc1NC(=O)CSC1=Nc2ccccc2C2=NC(CC(=O)NCc3ccc4c(c3)OCO4)C(=O)N12 (configuration not stated),i,i
NC1=NC([S][Hg][c]2ccc(N)cc2)c2ncn([C@@H]3O[C@H](CO)[C@@H](O)[C@@H]3O)c2N1 (some centres not stated),i,i
COc1cccc(-c2cc(C(=O)Nc3nc4ccccc4s3)c3ccccc3n2)c1,i,12.6µM
CCOC(=O)c1c(NC(=S)Nc2cc([N+](=O)[O-])ccc2OC)sc2c1CCCCC2,i,12.6µM
COc1ccc2cc3cc(C(=O)N4CCN(Cc5ccc6c(c5)OCO6)CC4)oc3nc2c1,32µM,i
COc1ccc(Cl)cc1C(=O)NNC(=S)NC(=O)c1cc(-c2ccc(Cl)cc2)nc2ccccc12,i,3.2µM
COc1ccc(CCC(=O)NC2CC(=O)N(c3ccc(F)cc3)C2)cc1 (configuration not stated),i,i
Cc1cc(C)cc(N=Cc2[nH]c3ccc(Br)c(Cl)c3c2O)c1,i,4µM
CCOC(=O)c1ccc(NC(=O)CC2C(=O)N(c3ccc(F)cc3)C(=O)N2Cc2ccc3c(c2)OCO3)cc1 (configuration not stated),i,i
CC(C)(C)C(=O)NC(=S)Nc1cc(C(F)(F)F)ccc1N1CCOCC1,i,i
CCOc1ccccc1-n1c(SCC(=O)Nc2ccc(CC)cc2)nc2n[nH]c(C)c2c1=N,i,6.3µM
COc1ccc(-c2noc(CSc3nc4sc(C)c(C)c4c(=O)n3-c3ccccc3)n2)cc1OC,i,i
CCN(CC)CCCNC(=O)c1c(C)oc2ncnc(N3CCOCC3)c12,i,i
Fc1ccc(NCc2nnc3n2CCCCC3)cc1Cl,i,i
Cc1cc(Cl)c(OCCCN(C)C)c(Br)c1,i,5µM
COCc1cc(C)nc2sc3c(=O)n(-c4cc(C)ccc4C)nnc3c12,i,i
SMILES,Cruzain inh Det,Cruzain noTriton
COc1ccc(C)cc1NC(=O)C(OC(=O)CNC(=O)c1cccc(F)c1)c1ccccc1 (configuration not stated),?,13µM
COc1cc(-c2ccc(N=Nc3ccc4c(S(=O)(=O)O)cc(S(=O)(=O)O)c(N)c4c3O)c(OC)c2)ccc1N=Nc1ccc2c(S(=O)(=O)O)cc(S(=O)(=O)O)c(N)c2c1O,25µM!,?
COC(=O)c1ccccc1NC(=O)CSc1nc(O)cc(=O)n1C1CCCC1,i,?
O=C(COc1ccccc1)NCCc1csc(-c2cccc(F)c2)n1,i,i
COC(=O)c1c(NC(=O)COC(=O)c2ccc(C)s2)sc2c1CCCCC2,i,i
COc1cc2c(cc1NC(=O)c1ccc3c(c1)OCO3)oc1ccccc12,i,?
CCOc1ccc(CN2C(=O)c3ccccc3Sc3ccc(C(=O)NC4CCC(C)CC4)cc32)cc1 (configuration not stated),i,5.01µM
Cc1onc(-c2ccccc2Cl)c1C(=O)OCC(=O)c1ccc2c(c1)OCCO2,i,25.1µM
Cc1ccc([N+](=O)[O-])cc1/C=N/Nc1nnnn1-c1ccccc1,i,i
CC(=O)Oc1ccc(C(=O)[C@H]2[C@H]3C(=O)N(c4cccc5ccccc45)C(=O)[C@H]3[C@@H]3C=CC=NN32)cc1,i,i
CCN(CC)S(=O)(=O)c1ccc(Cl)c(NC(=O)COC(=O)c2c(C)noc2C)c1,i,i
CCc1ccc(OCC(=O)NC(Cc2c[nH]c3ccccc23)C(=O)O)cc1 (configuration not stated),i,i
CCOc1ccc2nc(SCC(=O)N3c4ccccc4Sc4ccccc43)sc2c1,i,?
Cc1cc(C(=O)CSc2nnc(-c3cccc(F)c3)n2N)c(C)n1Cc1ccc2c(c1)OCO2,i,20µM
Cc1ccccc1CN1CCc2nc(N3CCN(c4ncccn4)CC3)ncc2C1,i,i
O=C(Cc1ccccc1)Nc1c(C(=O)N2CCN(c3ccc(F)cc3)CC2)oc2ccccc12,i,i
COc1ccc(CCN2C(=O)N(c3ccc(C)cc3)C(=O)C2CC(=O)Nc2ccc(OC)cc2)cc1 (configuration not stated),i,i
Cc1ccc(OCCCCn2c(CCNC(=O)C(C)(C)C)nc3ccccc32)cc1,i,?
CCc1cccc(NC(=O)c2nnn(Cc3ccc(SC)cc3)c2N)c1,i,i
Cc1ccccc1NC(=O)CSc1ccc(-c2ccco2)nn1,i,i
O=C(Nc1nc2c(s1)CCCC2)c1cc(-c2ccc3c(c2)OCO3)nc2ccccc12,i,5.01µM
Cc1ccc(-c2nc(NC(=O)CSc3ncnc4sc5c(c34)CCC(C)C5)ns2)cc1 (configuration not stated),i,i
COc1ccc(C(=O)Nc2cc(Cl)ccc2Cl)c(OC)n1,i,i
COc1cc(/C=C(\C#N)c2nc3ccccc3[nH]2)cc(Br)c1OCc1ccccc1,i,?
CCCCC[C@H](O)/C=C/[C@@H]1[C@@H](C/C=C\CCCC(=O)O)[C@@H](O)C[C@H]1O,i,?
SMILES,Cruzain inh Det,Cruzain noTriton
Cc1cccc(-n2c(N)cc(=O)nc2SCC(=O)Nc2nnc(C)s2)c1,?,25.1µM
CNC(=O)/C(C#N)=C/c1ccc(-c2ccc(OC)cc2[N+](=O)[O-])o1,i,i
Cc1ccccc1NC(=O)CSc1nc2c(c(-c3ccco3)c1C#N)CCCC2,i,7.9µM
COc1ccc(C)cc1NC(=O)CCS(=O)(=O)c1ccc2c(c1)CC(=O)N2C,i,i
CC[C@@]1([N+](=O)[O-])C[C@H]2C=C[C@@H]1C2,i,i
Cc1cccc(-c2nc3c(cnn3-c3ccccc3)c(=O)n2-c2ccc(Br)cc2)c1,i,i
O=C(c1ccc(Cl)c(Cl)c1)c1cnc(Nc2ccccc2)s1,i,20µM
O=C(COC(=O)CCC1CCCC1)Nc1ccc(Cl)cn1,i,i
COc1ccc(C2CC(c3ccccc3)=NN2c2ccc(N)cc2)cc1 (configuration not stated),i,20µM
CC(C)C[C@@H](CC(=O)N[C@@H](CCC(=O)O)CC(=O)O)NC(=O)[C@@H]1CNCC[C@H]1NC(=O)C[C@H](CCCN)NC(=O)C[C@H](Cc1c[nH]c2ccccc12)NC(=O)[C@@H]1CCCC[C@H]1N,i,i
O=C(Nc1ccccc1Cl)N1CCC2(CC1)Oc1ccccc1C(=O)N2Cc1ccc(F)cc1,i,i
CCn1cnc2cc(NS(=O)(=O)c3ccc(C)cc3)ccc21,i,i
Cc1ccc(NC(=O)C2CC(=O)N(c3ccc(OC(C)C)cc3)C2)cc1 (configuration not stated),i,i
